In PubChem BioAssay (EPA / NIEHS):
Inconclusive results are not listed. The source made the active and inactive calls. The calls were made as follows: active = hit-call score of the fitted dose curve at least 0.9, where 1 is the maximum; inconclusive = response in the unintended direction; inactive = score below 0.9.

target: human Rho Associated Coiled-coil Containing Protein Kinase 1 (ROCK1), ROCK1 (gene 6093) (UniProt Q13464); experiment: NVS_ENZ_hROCK1: NovaScreen (NVS) Enzymatic Assay for human Rho Associated Coiled-coil Containing Protein Kinase 1 (ROCK1) (AID 2283214)
Procedure, shortened: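 Cell-free recombinant human ROCK1 activity assay; fluorescent substrate and product separated by electrophoretic mobility shift, read 1 h after dosing. Screened in duplicate at 25 uM; loss of signal versus DMSO baseline scored as inhibition.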

human Rho Associated Coiled-coil Containing Protein Kinase 1 (ROCK1), ROCK1 (gene 6093), sequence (Q13464 whole entry, looked up): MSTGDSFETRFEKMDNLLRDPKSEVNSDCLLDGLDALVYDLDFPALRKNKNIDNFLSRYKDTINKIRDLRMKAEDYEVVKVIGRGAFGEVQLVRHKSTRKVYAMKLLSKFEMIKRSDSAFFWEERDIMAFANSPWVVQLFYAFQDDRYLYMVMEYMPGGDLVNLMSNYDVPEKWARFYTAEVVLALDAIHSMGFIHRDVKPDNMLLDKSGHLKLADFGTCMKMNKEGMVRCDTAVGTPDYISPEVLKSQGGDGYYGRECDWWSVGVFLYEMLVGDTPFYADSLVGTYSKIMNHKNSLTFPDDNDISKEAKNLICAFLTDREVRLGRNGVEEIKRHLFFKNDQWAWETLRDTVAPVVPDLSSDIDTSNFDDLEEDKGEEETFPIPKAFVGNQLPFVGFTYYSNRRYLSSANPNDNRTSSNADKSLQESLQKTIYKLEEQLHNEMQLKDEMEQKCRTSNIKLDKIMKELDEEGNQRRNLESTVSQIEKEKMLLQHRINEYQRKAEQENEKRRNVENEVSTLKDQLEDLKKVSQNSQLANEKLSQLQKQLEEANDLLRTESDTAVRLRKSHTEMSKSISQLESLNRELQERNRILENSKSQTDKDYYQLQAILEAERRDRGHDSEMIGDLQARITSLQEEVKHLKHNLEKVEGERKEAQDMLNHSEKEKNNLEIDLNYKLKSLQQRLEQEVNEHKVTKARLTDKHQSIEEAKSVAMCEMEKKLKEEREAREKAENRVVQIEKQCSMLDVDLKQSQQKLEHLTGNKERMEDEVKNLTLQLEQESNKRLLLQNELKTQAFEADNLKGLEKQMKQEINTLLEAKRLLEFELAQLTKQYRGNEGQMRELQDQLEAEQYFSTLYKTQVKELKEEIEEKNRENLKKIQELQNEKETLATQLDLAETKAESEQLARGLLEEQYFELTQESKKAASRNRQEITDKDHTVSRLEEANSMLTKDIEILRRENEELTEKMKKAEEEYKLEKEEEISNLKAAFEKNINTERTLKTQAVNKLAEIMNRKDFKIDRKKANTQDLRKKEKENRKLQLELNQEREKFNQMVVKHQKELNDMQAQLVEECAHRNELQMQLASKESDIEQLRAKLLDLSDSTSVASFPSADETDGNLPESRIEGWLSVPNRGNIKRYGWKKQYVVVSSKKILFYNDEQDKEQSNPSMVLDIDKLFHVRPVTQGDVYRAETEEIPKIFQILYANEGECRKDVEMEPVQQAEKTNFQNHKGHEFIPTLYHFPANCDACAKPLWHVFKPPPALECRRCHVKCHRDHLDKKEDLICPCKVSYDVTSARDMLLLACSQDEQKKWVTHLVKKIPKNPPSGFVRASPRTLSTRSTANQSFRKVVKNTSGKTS

| Compound | outcome |
| --- | --- |
| CS(=O)(=O)NC(=O)c1cc(Oc2ccc(C(F)(F)F)cc2Cl)ccc1[N+](=O)[O-] | inactive |
| ClC1=C(Cl)C2(Cl)C3C(Cl)C=CC3C1(Cl)C2(Cl)Cl (stereo not given) | inactive |
| CCCCCCCCOC(=O)c1ccc(C(=O)OCCCCCCCC)c(C(=O)OCCCCCCCC)c1 | inactive |
| CCCCCCCCCCCCCN1CC(C)OC(C)C1 (stereo not given) | inactive |

target: human Protein Tyrosine Phosphatase Receptor Type M (PTPRM), PTPRM (gene 5797) (UniProt P28827); experiment: NVS_ENZ_hPTPRM: NovaScreen (NVS) Enzymatic Assay for human Protein Tyrosine Phosphatase Receptor Type M (PTPRM) (AID 2283215)
Procedure, shortened: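 Cell-free recombinant PTPRM with fluorogenic substrate; product separated from substrate by electrophoretic mobility shift and read by fluorescence, 1.33 h after dosing. Primary screen single concentration (25 uM) in duplicate; actives retested in concentration series; loss of signal versus DMSO.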

human Protein Tyrosine Phosphatase Receptor Type M (PTPRM), PTPRM (gene 5797), sequence (P28827 whole entry, looked up): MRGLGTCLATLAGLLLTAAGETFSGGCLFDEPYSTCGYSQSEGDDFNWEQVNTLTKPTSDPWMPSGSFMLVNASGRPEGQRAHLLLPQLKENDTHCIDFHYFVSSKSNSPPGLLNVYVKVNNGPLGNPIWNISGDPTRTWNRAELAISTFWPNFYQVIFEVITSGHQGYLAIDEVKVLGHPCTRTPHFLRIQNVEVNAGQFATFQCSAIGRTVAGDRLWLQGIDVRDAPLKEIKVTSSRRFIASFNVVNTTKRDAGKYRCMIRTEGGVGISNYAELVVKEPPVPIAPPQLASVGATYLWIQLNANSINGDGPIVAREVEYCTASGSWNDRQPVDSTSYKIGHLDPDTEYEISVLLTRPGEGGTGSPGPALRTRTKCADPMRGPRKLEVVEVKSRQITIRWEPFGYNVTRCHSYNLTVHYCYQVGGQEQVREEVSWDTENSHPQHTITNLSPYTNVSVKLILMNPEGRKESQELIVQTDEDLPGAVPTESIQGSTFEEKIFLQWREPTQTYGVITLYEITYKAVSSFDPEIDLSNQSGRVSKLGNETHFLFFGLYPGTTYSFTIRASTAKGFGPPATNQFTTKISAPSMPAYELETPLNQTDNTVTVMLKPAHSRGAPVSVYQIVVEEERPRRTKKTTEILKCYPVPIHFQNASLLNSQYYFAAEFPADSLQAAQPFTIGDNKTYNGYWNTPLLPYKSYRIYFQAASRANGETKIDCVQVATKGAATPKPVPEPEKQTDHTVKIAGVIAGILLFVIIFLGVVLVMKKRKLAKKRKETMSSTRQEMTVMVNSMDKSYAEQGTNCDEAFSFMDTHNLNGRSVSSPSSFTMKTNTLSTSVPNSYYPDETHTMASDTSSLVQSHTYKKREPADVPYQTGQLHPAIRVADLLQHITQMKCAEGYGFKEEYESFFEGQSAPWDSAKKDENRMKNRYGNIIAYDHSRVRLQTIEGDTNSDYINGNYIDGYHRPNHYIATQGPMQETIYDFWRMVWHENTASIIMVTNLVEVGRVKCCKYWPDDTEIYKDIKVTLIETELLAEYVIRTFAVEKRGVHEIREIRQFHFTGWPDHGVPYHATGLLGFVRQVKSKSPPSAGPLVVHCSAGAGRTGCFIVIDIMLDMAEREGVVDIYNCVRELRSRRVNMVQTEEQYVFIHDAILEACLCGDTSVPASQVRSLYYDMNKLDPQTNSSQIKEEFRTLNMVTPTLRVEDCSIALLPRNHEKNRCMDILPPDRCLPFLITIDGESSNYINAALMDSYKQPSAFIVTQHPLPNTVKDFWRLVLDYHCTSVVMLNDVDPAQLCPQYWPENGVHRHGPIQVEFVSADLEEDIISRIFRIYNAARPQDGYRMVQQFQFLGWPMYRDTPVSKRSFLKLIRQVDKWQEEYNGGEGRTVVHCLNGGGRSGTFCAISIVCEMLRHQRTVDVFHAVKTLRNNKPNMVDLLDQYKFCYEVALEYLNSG

| Compound | outcome |
| --- | --- |
| O=C(O)C1C2CCC(O2)C1C(=O)O (stereo not given) | inactive |
| O=C(Oc1ccc(Br)cc1)N1CCN2CCC1CC2 | inactive |
| CCCSC(=O)N(CCC)CCC | inactive |

target: human Sirtuin 3 (SIRT3), SIRT3 (gene 23410) (UniProt Q9NTG7); experiment: NVS_ENZ_hSIRT3: NovaScreen (NVS) Enzymatic Assay for human Sirtuin 3 (SIRT3) (AID 2283222)
Procedure, shortened: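 Cell-free enzyme assay with recombinant protein and fluorescent substrate, product separated by electrophoretic mobility shift; read 1 hour after dosing. Screened in duplicate at 25 uM, then singleton concentration-response up to 50 uM; loss of signal versus DMSO.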

human Sirtuin 3 (SIRT3), SIRT3 (gene 23410), sequence (Q9NTG7 whole entry, looked up): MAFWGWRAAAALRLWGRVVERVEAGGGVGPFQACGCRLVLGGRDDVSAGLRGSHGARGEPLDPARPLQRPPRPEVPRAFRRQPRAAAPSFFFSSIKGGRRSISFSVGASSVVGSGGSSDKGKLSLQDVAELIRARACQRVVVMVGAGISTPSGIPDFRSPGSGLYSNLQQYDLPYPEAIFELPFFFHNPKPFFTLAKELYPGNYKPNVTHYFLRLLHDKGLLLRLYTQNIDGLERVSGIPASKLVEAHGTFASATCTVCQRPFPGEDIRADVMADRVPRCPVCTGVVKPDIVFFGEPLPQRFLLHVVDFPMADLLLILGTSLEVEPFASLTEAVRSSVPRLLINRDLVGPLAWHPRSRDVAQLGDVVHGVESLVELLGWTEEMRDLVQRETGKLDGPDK

| Compound | outcome |
| --- | --- |
| O=C(Oc1ccc(Br)cc1)N1CCN2CCC1CC2 | inactive |
| ClCCOCCCl | inactive |
| CCCCC(CC)COC(=O)c1ccc(C(=O)OCC(CC)CCCC)c(C(=O)OCC(CC)CCCC)c1 (stereo not given) | inactive |
